Results filed as inconclusive are left out. A call without a number means that no potency is given here. Values without a mark were called inactive. Calls of active or inactive are those of the source. Calls come from the whole dose curve; as a rule, active = well fitted inhibition curve with a large enough effect in the repeat runs; inconclusive = weak or mixed curves; inactive = flat fitted curve, though single readings scatter.

Voltage-gated inwardly rectifying potassium channel KCNH2 (Homo sapiens), sequence (Q12809 whole entry, looked up): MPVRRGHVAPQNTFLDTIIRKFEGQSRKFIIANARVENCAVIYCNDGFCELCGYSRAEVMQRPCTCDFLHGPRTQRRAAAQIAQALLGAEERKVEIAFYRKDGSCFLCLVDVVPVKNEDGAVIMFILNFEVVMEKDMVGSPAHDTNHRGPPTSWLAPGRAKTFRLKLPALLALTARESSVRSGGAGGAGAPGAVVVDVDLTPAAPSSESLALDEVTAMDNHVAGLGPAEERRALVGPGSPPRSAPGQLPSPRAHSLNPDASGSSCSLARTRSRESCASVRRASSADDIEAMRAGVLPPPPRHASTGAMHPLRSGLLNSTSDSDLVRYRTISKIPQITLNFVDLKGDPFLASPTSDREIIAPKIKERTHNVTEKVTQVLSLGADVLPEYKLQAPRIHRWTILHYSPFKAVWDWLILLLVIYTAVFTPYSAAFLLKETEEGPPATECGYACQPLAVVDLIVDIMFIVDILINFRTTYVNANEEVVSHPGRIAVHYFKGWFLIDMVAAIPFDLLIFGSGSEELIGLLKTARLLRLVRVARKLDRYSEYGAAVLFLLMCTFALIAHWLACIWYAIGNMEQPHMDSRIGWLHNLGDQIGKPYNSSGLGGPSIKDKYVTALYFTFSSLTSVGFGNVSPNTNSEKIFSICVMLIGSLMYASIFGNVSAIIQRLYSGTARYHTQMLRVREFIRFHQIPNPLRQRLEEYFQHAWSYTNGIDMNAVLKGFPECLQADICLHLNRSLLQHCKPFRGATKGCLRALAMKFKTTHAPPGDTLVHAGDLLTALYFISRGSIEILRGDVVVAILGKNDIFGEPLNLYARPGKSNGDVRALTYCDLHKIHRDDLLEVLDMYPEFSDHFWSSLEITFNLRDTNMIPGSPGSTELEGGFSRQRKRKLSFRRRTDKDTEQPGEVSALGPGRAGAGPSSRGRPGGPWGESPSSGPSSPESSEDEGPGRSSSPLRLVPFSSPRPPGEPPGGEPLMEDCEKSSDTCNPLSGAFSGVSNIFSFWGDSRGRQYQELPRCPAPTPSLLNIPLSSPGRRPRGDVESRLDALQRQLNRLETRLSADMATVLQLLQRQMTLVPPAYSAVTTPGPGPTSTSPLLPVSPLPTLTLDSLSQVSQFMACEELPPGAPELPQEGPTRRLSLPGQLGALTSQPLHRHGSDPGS

This assay concerns the target Voltage-gated inwardly rectifying potassium channel KCNH2 (Homo sapiens) (UniProt Q12809). Description: Human Ether-a-go-go-Related Gene (hERG) channel small molecule antagonists: fluorescence cell-based qHTS assay (AID 1671200). Note: nearly all actives have a fitted effect of over 50% in size. The following applies: hERG-U2OS cells, FluxOR thallium flux fluorescence; series mostly up to 76.8 µM; activity change, negative = inhibition: at the top concentration. From the text:
National Center for Advancing Translational Sciences [NCATS]
U.S. Environmental Protection Agency [EPA]
National Institutes of Environmental Health Sciences [NIEHS]
National Toxicology Program [NTP]
U.S. Food and Drug Administration [FDA]
Mutations in the hERG channel cause Long QT (LQT) syndrome. LQT syndrome is a cardiac disorder which can cause ventricle arrhythmia and sudden death. Additionally, compounds which block the hERG channel can cause acquired LQT syndrome. Several FDA approved drugs have been removed from the market due to their hERG blocking activity. A cell-based hERG channel inhibition assay can be used to screen chemical compounds that inhibit hERG channel. This assay measures hERG channel activity using thallium ions as surrogate ions to measure potassium into the cells.
Tox21 Assay Protocol Summary:
hERG-U2OS cells were resuspended in culture medium and dispensed into 1536-well, black wall/clear-bottom plates at 1000cells/well/3uL using a Multidrop Combi dispenser (Thermo Fisher, Waltham, MA). After plates were incubated at 37 C overnight, 3 uL of Loading Buffer provided by FluxOR II Potassium Ion Channel Assay kit (Thermo, Carlsbad, CA) was added to each well. The assay plates were then incubated at room temperature in the dark for 1h. […] After the assay plates were incubated at room temperature for 10 min, 1 uL of Stimulus Buffer provided by FluxOR II Potassium Ion Channel Assay kit was added into each well and fluorescence intensity (480nm excitation/540nm emission) was continuously measured for 2 min at 1 second intervals using a Functional Drug Screening System (FDSS) 7000EX kinetic plate reader (Hamamatsu, Japan).
In the case of `CC(=O)C=C(C)C`, the Potency entry is “inactive”. As to `C1CC2OC2CC1C1CO1` (stereo not given), the Potency result is “inactive”.

Take `CC(C)C1(C)N=C(c2nc3ccccc3cc2C(=O)O)NC1=O` (stereo not given): the Potency result was “inactive”. Take `CCC(C)(CC)c1cc(NC(=O)c2c(OC)cccc2OC)on1`: the Potency entry was “inactive”. In the case of `CN=C=S`, the Potency result is “inactive”. Regarding `NCCc1ccc(O)cc1`, the “activity change, negative = inhibition” value is 1.14% [at 35.3 µM]. Consider `O=S(=O)(c1ccc(O)cc1)c1ccc(O)cc1`, for which the Potency result is “inactive”.

With `CCCC1COC(Cn2cncn2)(c2ccc(Cl)cc2Cl)O1` (stereo not given), the Potency entry was “inactive”. On to `COC(=O)c1ccccc1C(=O)OC`, for which the Potency result is “inactive”. Consider `COCCl`, for which the Potency result was “inactive”. For the compound `CCOC(=O)c1ccccc1C(=O)OCC`, the Potency result is “inactive”. Turning to `CCCCCCCCCl`, the Potency entry was “inactive”. The same measure, in the same setting: under `CC(C)NC(=O)N1CC(=O)N(c2cc(Cl)cc(Cl)c2)C1=O` stands “inactive”; under `c1ccc2c(c1)Oc1ccccc1O2`, “inactive”. Still for that read-out and setting: then `CCCCN(CCCC)SN(C)C(=O)Oc1cccc2c1OC(C)(C)C2`, with “inactive”; and `O=c1[nH]c(=O)[nH]c(=O)[nH]1`, with “inactive”. Same read-out and setting: under `Nc1ccc(Oc2ccc(N)cc2)cc1` stands “inactive”; under `O=c1n(Cl)c(=O)n(Cl)c(=O)n1Cl`, “inactive”. Turning to `O=Cc1cccc(Oc2ccccc2)c1`, the “activity change, negative = inhibition” value is -10.7%. For `C=CCO`, the Potency result was “inactive”. As to `CCc1cccc(C)c1N(C(=O)CCl)C(C)COC` (stereo not given), the Potency result was “inactive”.

In the case of `CC(C#N)CCC#N` (stereo not given), the Potency result was “inactive”. On to `COc1ccc2c3c1O[C@H]1[C@@H](O)C=C[C@H]4[C@@H](C2)N(C)CC[C@@]341`, for which the Potency entry was “inactive”. On to `CCC[CH2][Sn]([Cl])([Cl])[Cl]`, for which the Potency result was “inactive”.

For the compound `CCN(CC)CCO`, the Potency entry is “inactive”. With `Cc1ccccc1O`, the Potency entry was “inactive”. On the same count and under the same terms, then `OCCN(CCO)CCO`, with “inactive”.

For `CCCCCCCCCCCC#N`, the “activity change, negative = inhibition” value was 3.19%. As for `Oc1ccccc1Cl`, the Potency entry was “inactive”. For `c1ccc(OP(Oc2ccccc2)Oc2ccccc2)cc1`, the Potency result is “inactive”.

In the case of `Cc1ccc([N+](=O)[O-])cc1C`, the Potency entry was “inactive”. As for `CCCCCOC(=O)c1ccccc1C(=O)OCCCCC`, the Potency entry is “inactive”. For `CC(C)OC(=O)Nc1cccc(Cl)c1`, the Potency result is “inactive”. In the case of `OC(O)C(Cl)(Cl)Cl`, the Potency result is “inactive”. For `O=c1[nH]c2ccccc2c(=O)o1`, the Potency result is “inactive”. With `Cc1ccc(N)cc1Cl`, the Potency entry is “inactive”. For `Cc1[nH]c(=O)n(C(C)(C)C)c(=O)c1Cl`, the Potency result is “inactive”. Take `Clc1cccc(Cl)c1Cl`: the Potency entry is “inactive”. Take `C#CCN(C)[C@H](C)Cc1ccccc1`: the Potency entry is “inactive”.

Regarding `O=[N+]([O-])c1ccc([As](=O)(O)O)cc1`, the Potency result is “inactive”.

The values above are taken from PubChem BioAssay (Tox21).
